The record followed here is PubChem BioAssay AID2782 (National Center for Advancing Translational Sciences (NCATS), 2010).

The structures appear in SMILES notation. Inconclusive results are not listed. Where a call stands in place of a potency, no number is given. The source made the active and inactive calls. The call rests on the fitted dose curve; in most records, active means well fitted inhibition curve with a large enough effect in the polarisation, with a control signal flat (not every such curve was filed as active); inconclusive means small, poorly fitted or top-dose-only effect, or effect the other way, or a change in a side signal; inactive means no such curve, though single readings can be large or run the other way; the % refers to the polarisation.
Potency means the concentration at half of the fitted maximal effect.

The assay can be described thus: Confirmation of Inhibitors Targeting the Menin-MLL Interaction in MLL Related Leukemias: Competition With Texas Red Labeled MLL-derived Mutant Peptide. Particulars: fluorescence polarization, Texas Red MLL peptide displacement; series mostly up to 94.6 µM. In a few lines:
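Hits from the primary screen were retested: compounds were incubated 1 hr at ambient with 200 nM menin, 50 nM Texas Red mutant peptide and 25 nM fluorescein wild-type peptide (Tris pH 7.5, BSA-supplemented buffer), then fluorescence polarization was read.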
In general terms: In fluorescence polarisation assays a small probe gives low polarisation when free and higher when bound to something large.
Regarding `NC(=NCCCCCCN=C(N)/N=C(\N)Nc1ccc(Cl)cc1)/N=C(\N)Nc1ccc(Cl)cc1`, the Potency is 70.8 µM (active). `O=C(NC1CCN(c2ncccn2)CC1)c1c(F)cccc1F`: the Potency result is “inactive”. With `Cc1ccc(C)n1-c1ccc(N(C)C)cc1`, the Potency entry was “inactive”.

Regarding `COc1ccccc1CNCC(=O)Nc1ccc(C#N)cc1`, the Potency entry is “inactive”. For the molecule `CCc1cc2c(N3CCN(c4nnc(CC)s4)CC3)ncnc2s1`, the Potency is 11.2 µM (active).

For the molecule `COc1ccc(CC(=O)Nc2ccc(-c3nnc(-c4ccccc4)o3)cc2)cc1`, the Potency entry was “inactive”.

For `CC(c1ccncn1)N(C)Cc1nc(-c2ccc(C(F)(F)F)cc2)no1` (stereo not drawn), the Potency entry is “inactive”.

On to `COc1cc(O)c(C(=O)c2ccccc2)cc1O`, for which the Potency entry was “inactive”. Take `CCOc1ccc(-c2nn(-c3ccccc3)cc2/C=C2\SC(N)=NC2=O)cc1C`: the Potency result was “inactive”. With `C/C(=N\NC(=O)c1nnn(-c2nonc2N)c1C)c1ccc(-c2ccccc2)cc1` the entry was “inactive”; with `NC(=O)[C@@H]1CCCNc2c(I)cc([N+](=O)[O-])cc2C(=O)N[C@@H](CCCN=C(N)N)C(=O)N[C@@H](CCCN=C(N)N)C(=O)N1`, 141 µM (active).

In the case of `COC(=O)COc1ccc(C(C2C(=O)CC(C)(C)CC2=O)C2C(=O)CC(C)(C)CC2=O)cc1`, the Potency result was “inactive”. With `Cc1cc2[nH]c3c(c[n+](C)c4ccccc34)c2cc1C`, the Potency is 56.4 µM (active).
